For some assays here: Potency and affinity values are given separately.

The results in this text go back to ChEMBL document CHEMBL3988442, “University of Dundee, Small-Polar-MMV Screening Library” (2021).

Parameters in all cases: scale not given: direction of the effect not stated beside the values
The target of assay [1] is Protein translocase subunit SecA (Escherichia coli (strain K12)) (UniProt P10408). Kind of assay: Assay to Identify E. coli SecA ATPase Inhibitors. The assay is classed as functional. The conditions noted are these: 30 µM.
The target of assay [2] is T1, Ubiquitin-activating enzyme e1, putative (Leishmania donovani (strain BPK282A1)) (UniProt E9BSI1).
T1 sequence (whole entry): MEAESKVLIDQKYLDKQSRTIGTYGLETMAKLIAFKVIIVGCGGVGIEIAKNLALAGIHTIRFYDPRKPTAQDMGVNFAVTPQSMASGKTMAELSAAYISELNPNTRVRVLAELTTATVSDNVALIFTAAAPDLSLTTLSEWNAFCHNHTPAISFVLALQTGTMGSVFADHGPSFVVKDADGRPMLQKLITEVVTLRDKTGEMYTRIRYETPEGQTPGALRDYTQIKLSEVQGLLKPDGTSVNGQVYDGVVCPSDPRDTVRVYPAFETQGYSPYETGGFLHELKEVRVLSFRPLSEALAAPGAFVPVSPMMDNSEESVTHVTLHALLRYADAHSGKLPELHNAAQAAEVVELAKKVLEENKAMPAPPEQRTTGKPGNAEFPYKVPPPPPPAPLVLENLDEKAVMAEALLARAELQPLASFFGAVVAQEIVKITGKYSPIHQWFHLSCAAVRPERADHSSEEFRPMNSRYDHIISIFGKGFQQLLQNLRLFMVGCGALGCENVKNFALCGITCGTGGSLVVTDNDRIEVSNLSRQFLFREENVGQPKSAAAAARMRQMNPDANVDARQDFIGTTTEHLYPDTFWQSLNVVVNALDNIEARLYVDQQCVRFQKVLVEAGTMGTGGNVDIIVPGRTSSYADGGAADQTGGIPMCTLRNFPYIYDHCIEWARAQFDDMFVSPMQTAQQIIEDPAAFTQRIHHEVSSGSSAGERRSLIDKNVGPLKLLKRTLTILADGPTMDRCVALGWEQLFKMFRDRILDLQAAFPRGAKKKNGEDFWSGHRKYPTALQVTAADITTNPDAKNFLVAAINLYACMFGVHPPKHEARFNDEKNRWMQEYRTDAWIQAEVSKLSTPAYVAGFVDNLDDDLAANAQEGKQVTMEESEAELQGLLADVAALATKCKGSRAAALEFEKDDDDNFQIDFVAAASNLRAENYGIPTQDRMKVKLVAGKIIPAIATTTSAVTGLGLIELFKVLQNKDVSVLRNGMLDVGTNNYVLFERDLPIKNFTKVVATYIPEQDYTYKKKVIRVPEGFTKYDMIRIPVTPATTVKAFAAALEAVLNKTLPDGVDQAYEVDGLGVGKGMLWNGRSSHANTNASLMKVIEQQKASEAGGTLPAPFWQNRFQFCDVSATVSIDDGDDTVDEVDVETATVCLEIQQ
Description: Leishmania donovani Ubiquitin Activating Enzyme (LdE1). In kind it is functional. The conditions noted are these: 30 µM.

Assay [3] deals with Sialic acid-binding Ig-like lectin 9 (Homo sapiens) (UniProt Q9Y336). Description: Hs-Siglec9 ALPHAscreen SOP 20170721. The conditions noted are these: 10 µM. Background: Bead proximity is the source of the signal in Alpha formats.
In another assay the test system is Trypanosoma cruzi. Description: Trypanosoma cruzi phosphomannomutase and mannose-1-phosphate guanylyltransferase assay. The conditions noted are these: 10 µM. In kind it is functional.
The target in assay [4] is T2, Arginase-2, mitochondrial (Homo sapiens) (UniProt P78540).
T2 sequence (whole entry): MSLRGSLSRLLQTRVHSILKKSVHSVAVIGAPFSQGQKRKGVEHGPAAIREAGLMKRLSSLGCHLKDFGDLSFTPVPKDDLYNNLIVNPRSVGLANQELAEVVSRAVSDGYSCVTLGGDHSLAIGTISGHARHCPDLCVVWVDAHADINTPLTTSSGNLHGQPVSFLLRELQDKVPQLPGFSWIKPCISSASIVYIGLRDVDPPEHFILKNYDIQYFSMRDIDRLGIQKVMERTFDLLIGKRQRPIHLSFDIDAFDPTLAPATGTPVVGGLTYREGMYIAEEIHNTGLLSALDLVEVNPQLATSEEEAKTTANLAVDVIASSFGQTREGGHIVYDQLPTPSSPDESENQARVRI
Description: in vitro enzyme assay to detect the production of urea directly proportional to the activity of Arginase II. Note: in the data most compounds retested in dose-response had high values. In kind it is functional. The conditions noted are these: 33.3 µM.

Assay [5] deals with T3, Proteasome subunit beta (Trypanosoma cruzi) (UniProt O96673).
T3 sequence (whole entry): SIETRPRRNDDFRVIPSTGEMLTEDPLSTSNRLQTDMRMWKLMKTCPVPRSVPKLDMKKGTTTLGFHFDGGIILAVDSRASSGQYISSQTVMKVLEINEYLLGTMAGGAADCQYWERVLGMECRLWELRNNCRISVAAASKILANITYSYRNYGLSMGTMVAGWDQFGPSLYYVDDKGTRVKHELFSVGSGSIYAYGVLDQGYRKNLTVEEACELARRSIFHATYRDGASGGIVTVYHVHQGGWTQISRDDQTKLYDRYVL
Kind of assay: Trypanosoma cruzi proteasome chymotrypsin-like activity (TcProtChymo) assay. Note: in the data most compounds retested in dose-response had high values. In kind it is functional. As to conditions: 9.37 µM.

The species entered for another assay is Homo sapiens. Description: To identify inhibition of the IFN signalling (Jak-Stat) pathway via expression of an eGFP reporter gene under the control of an IFN-stimulated response element (ISRE) containing MxA promoter. The conditions noted are these: 30 µM. The assay is classed as functional. On the technique in general: In a reporter assay the amount or activity of a reporter protein is the signal.

Assay [6] has as its target T4, Tyrosyl-tRNA synthetase, putative (Trypanosoma cruzi (strain CL Brener)) (UniProt Q4DSP6).
T4 sequence (whole entry): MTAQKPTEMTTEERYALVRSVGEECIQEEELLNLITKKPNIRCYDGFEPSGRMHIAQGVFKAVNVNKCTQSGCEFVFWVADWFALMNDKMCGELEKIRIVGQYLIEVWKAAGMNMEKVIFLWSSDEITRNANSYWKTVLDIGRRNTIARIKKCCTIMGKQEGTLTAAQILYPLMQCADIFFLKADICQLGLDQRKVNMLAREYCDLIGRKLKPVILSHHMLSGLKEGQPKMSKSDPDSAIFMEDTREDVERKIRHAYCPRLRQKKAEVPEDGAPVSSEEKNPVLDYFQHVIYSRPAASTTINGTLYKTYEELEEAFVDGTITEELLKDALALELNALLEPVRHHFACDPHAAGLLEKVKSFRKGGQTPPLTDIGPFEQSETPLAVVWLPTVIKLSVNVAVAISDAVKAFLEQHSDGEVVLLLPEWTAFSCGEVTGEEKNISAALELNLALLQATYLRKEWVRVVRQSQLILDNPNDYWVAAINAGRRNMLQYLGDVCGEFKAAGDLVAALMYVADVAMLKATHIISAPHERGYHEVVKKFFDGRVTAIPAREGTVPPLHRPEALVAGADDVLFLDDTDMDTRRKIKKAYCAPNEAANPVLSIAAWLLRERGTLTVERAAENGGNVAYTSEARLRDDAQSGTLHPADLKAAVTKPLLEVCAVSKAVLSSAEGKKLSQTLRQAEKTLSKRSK
Description: Trypanosoma cruzi tyrosyl tRNA synthetase (TcYRS) _High Tyrosine SOP. Note: in the data most compounds retested in dose-response had high values. The conditions noted are these: 30 µM. In kind it is functional.

Assay [7] concerns the target T4, Tyrosyl-tRNA synthetase, putative (Trypanosoma cruzi (strain CL Brener)). Kind of assay: Trypanosoma cruzi tyrosyl tRNA synthetase (TcYRS) SOP. The assay is classed as functional. As to conditions: 30 µM.
In assay [8] the target is Chromo domain-containing protein 1 (Saccharomyces cerevisiae (strain ATCC 204508 / S288c) (Baker's yeast)) (UniProt P32657). Kind of assay: ScCHD-1 Enzyme Inhibition Assay. Note: in the data most compounds retested in dose-response had high values. In kind it is functional. As to conditions: 30 µM.
Chromo domain-containing protein 1 (Saccharomyces cerevisiae (strain ATCC 204508 / S288c) (Baker's yeast)), sequence (P32657 whole entry, the tested form may be a part): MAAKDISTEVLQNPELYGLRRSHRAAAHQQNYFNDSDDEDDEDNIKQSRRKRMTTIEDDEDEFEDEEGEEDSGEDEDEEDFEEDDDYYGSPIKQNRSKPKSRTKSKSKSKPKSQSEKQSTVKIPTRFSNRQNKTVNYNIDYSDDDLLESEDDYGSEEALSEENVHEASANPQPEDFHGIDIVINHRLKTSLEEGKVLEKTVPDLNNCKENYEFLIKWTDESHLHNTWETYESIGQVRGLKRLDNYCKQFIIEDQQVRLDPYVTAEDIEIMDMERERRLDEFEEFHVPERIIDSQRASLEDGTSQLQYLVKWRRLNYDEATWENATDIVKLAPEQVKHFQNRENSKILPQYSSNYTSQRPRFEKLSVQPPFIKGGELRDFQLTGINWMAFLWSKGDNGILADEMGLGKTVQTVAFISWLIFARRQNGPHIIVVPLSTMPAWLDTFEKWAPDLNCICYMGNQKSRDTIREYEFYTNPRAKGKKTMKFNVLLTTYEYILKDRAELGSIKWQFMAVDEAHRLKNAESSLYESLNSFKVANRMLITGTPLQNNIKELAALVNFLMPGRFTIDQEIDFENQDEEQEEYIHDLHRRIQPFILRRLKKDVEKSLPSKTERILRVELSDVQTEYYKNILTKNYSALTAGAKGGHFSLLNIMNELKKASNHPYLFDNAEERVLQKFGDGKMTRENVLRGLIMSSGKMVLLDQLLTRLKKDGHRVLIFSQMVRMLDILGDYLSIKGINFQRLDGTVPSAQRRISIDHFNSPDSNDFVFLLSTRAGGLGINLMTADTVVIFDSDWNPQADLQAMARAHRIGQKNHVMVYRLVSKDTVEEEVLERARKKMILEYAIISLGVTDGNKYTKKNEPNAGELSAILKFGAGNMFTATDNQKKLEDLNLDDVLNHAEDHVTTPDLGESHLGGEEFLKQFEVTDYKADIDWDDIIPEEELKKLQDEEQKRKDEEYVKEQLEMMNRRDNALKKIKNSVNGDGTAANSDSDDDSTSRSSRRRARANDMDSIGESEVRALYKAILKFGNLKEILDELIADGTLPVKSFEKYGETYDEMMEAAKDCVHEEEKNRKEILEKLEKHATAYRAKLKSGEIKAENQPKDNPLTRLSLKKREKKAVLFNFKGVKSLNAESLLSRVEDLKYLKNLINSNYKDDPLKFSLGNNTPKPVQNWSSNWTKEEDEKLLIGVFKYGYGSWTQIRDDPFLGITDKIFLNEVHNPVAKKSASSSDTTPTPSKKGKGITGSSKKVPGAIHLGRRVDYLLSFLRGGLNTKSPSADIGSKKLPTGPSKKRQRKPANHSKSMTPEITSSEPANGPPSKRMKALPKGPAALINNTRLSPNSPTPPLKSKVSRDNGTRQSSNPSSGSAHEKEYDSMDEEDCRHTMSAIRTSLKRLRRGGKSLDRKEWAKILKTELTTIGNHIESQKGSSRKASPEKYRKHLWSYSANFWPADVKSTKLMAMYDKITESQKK

Protein translocase subunit SecA (Escherichia coli (strain K12)), sequence (P10408 whole entry): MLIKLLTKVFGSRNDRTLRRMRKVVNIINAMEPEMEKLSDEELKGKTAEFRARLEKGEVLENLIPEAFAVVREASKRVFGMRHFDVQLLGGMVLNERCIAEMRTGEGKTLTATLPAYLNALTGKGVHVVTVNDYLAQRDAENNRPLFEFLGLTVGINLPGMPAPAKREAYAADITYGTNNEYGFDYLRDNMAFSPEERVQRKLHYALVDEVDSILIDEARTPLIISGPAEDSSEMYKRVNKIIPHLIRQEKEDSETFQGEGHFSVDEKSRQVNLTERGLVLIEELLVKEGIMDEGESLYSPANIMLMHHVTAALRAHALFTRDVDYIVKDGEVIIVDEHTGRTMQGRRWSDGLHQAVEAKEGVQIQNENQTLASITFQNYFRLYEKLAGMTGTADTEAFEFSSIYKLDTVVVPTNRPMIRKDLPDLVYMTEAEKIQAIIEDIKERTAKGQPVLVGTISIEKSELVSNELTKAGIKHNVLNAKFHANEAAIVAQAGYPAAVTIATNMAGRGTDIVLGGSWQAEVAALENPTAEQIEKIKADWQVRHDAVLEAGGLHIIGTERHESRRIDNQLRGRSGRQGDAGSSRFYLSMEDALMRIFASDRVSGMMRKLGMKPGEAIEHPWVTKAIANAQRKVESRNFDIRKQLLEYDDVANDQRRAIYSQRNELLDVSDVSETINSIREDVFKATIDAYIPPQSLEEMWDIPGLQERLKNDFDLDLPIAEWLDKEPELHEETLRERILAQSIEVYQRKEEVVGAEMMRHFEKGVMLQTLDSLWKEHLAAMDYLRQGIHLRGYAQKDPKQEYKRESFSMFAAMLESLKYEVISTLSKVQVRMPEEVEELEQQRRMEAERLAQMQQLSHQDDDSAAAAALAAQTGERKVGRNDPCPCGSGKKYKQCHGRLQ
Sialic acid-binding Ig-like lectin 9 (Homo sapiens), sequence (Q9Y336 whole entry): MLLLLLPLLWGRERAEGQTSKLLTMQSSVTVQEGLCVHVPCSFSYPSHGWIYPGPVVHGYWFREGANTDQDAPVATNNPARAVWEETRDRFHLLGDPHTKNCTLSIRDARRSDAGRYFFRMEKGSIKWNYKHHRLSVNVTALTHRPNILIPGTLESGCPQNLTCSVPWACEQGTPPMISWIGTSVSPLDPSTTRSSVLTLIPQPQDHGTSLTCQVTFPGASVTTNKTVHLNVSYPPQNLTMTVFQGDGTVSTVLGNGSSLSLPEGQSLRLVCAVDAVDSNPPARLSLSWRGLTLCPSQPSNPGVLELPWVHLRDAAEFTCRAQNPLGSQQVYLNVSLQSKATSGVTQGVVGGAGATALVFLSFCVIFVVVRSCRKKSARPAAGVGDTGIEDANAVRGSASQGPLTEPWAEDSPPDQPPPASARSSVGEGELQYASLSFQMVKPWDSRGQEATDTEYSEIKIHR

Consider `CCc1nc(C2CCCN2C(=O)CCn2cncn2)no1` (stereo not given), for which the Percent Effect in [1] was -0.886%; in [2], 0%; in [3] it was 9.32%; in the assay on Trypanosoma cruzi, -1.49%; in [4], 1.02%; in [5], 3.51%. Besides, the Percent Effect in the assay listed under Homo sapiens was 3.97%; in assay [6], 0.98%; in assay [7], -2.35%; in assay [8], -0.634%.
With `Cc1ncsc1-c1nnc(C2CCN(CC3CCCCC3)CC2)o1`, the Percent Effect is 1.3% in [1]; 14.7% in [2]; -11.6% in assay [3]; -1.97% in the assay with Trypanosoma cruzi; 0.443% in assay [4]; 14.8% in [5]. Also, the Percent Effect in the assay filed under Homo sapiens is 25.8%; in assay [6], -3.17%; in [7], 5%; in assay [8], -21.3%.
For the compound `CN(Cc1ccc2c(c1)OCCO2)C(=O)Cn1ccccc1=O`, the Percent Effect in assay [1] is -0.175%; in assay [2], 13.3%; in assay [3], 1.7%; with Trypanosoma cruzi, -5.02%; in assay [4], 5.76%; in assay [5] it was 19.8%. Moreover, the Percent Effect in the assay filed under Homo sapiens is 3.52%; in [6], 2.63%; in assay [7], 7.69%; in assay [8], -7.25%.
Regarding `CCOCC1CN(S(C)(=O)=O)Cc2cnn(CC3CCOCC3)c21` (stereo not given), the Percent Effect in assay [1] was -3.9%; in assay [2], 1.3%; in [3] it was -0.726%; in the assay on Trypanosoma cruzi, -5.94%; in assay [4], -5.26%; in assay [5], 10.5%. For the same compound, the Percent Effect in the assay listed under Homo sapiens is 0.606%; in [6] it was 3.68%; in assay [7], 12.8%; in assay [8], -2.94%.
Consider `COC(=O)C1CCN(C(=O)c2ccc(N(C)S(C)(=O)=O)c(C)c2)CC1`, for which the Percent Effect in assay [1] is -3.72%; in [2] it was -2.7%; in [3], -4.09%; in the assay on Trypanosoma cruzi it was -31.3%; in assay [4], -1.75%; in assay [5], 13.7%. Further, the Percent Effect in the assay filed under Homo sapiens is -11.3%; in assay [6], 2.66%; in assay [7] it was 2.44%; in assay [8], 3.29%.
Consider `Cc1ccc(Cl)cc1N1CCC(CNC(=O)CCn2ccnn2)C1` (stereo not given), for which the Percent Effect in [1] is -2.11%; in assay [2], 12.8%; in [3], -5.81%; in the assay with Trypanosoma cruzi it was -2.35%; in [4], 8.61%; in assay [5] it was 15.8%. In addition, the Percent Effect in the assay listed under Homo sapiens was 24.6%; in assay [6], 5.26%; in [7], 18.1%; in [8], 0.402%.
With `Cc1cc(NCc2cccnc2)n2nc(C)cc2n1`, the Percent Effect in assay [1] was -3.79%; in [2], 2.7%; in [3] it was 4.53%; in the assay with Trypanosoma cruzi it was -2.62%; in assay [4] it was 1.75%; in assay [5] it was 16.9%. The Percent Effect in the assay listed under Homo sapiens is 17.8%; in assay [6] it was 4.79%; in assay [7], 14.6%; in [8] it was -3.52%.
`CC(=O)N1C[C@@H](c2ccsc2)[C@@H]2CN(Cc3cccc(Cl)c3)CC[C@@H]21`: the Percent Effect in assay [1] was -3.63%; in [2], 9.33%; in assay [3] it was 5.9%; with Trypanosoma cruzi, -1.97%; in assay [4], 7.08%; in assay [5], 6.9%. Also, the Percent Effect in the assay filed under Homo sapiens is 56.9%; in assay [6], 9.52%; in assay [7] it was 20%; in assay [8], -24.3%.
For the compound `Cc1cc(CN(C)C(=O)c2ccc(F)cc2Br)no1`, the Percent Effect in assay [1] is -3.65%; in [2], 10.3%; in assay [3], -16.2%; in the assay on Trypanosoma cruzi it was -5.35%; in assay [4], -1.23%; in [5] it was 15.3%. Also, the Percent Effect in the assay filed under Homo sapiens was 28.1%; in assay [6], 3.35%; in assay [7], 10.8%; in assay [8], -3.45%.
As to `O=C(c1cc(C2CC2)on1)N1CC[C@]2(C[C@H](Oc3cccnc3)CO2)C1`, the Percent Effect is -7.12% in assay [1]; 1.3% in [2]; -0.278% in assay [3]; 6.52% with Trypanosoma cruzi; -12.2% in [4]; 6.27% in [5]. The Percent Effect is -3.24% in the assay listed under Homo sapiens, 1.58% in assay [6], 5.13% in assay [7] and 0.522% in [8].
With `CN(Cc1cn2ccccc2n1)C1CCCN(c2cccnn2)C1` (stereo not given), the Percent Effect in [1] was -0.768%; in assay [2], 26%; in assay [3], -7.59%; in the assay with Trypanosoma cruzi, 0.187%; in [4] it was -4.71%; in [5], 15.1%. Also, the Percent Effect in the assay filed under Homo sapiens is -3.7%; in [6] it was 7.84%; in assay [7] it was 18.8%; in assay [8], -9.66%.
